SNCA expr inhib – reduces expression of the alpha-synuclein gene; HEK-293 SNCA-luciferase knock-in, luminescence, 24 h; Potency, µM (series often up to 57.2 µM), for the others: top-dose activity change, negative = inhibition, most hits filed as inhibitors; 140,000 tested, 0.17% active; AID 1671194;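 note: potency is the fitted concentration of half-maximal effect; plate controls were DMSO cells for no effect and cell-free wells for full effect; nearly all actives have a fitted effect of over 45% in size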
SNCA viab count – counter-screen for SNCA expression inhibitors: cell viability; HEK-293-SNCA-luc viability, GF-AFC fluorescence, 24 h; Potency, µM (top dose mostly 57.1 µM), for inactives: at the highest dose activity change, negative = cytotoxicity, most hits filed as cytotoxic; 150,000 tested, 0.12% active; AID 1671193;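 note: potency is the fitted concentration of half-maximal effect; 0% = DMSO-treated cells and -100% = medium-only wells without cells; nearly all actives have a fitted effect of over 30% in size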
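HEK-293-SNCA-luc cells (1500/well) plated 24 h, then exposed 24 h to a dilution series; GF-AFC added 30 min at 37C, fluorescence 405/540 nm; normalised to medium-only and DMSO wells, Hill fit.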
IP6K1 inhibitor – IP6K1 kinase inhibition | activity change, % (series mostly up to about 58 µM) | IP6K1 kinase, ADP-Glo luminescence, 2 h; hits give low values | Q92551 | 140,000 tested, 0.81% active; in the data active = activity change below about -25%; note: % is set by controls: 0 for no effect and ±100 for the full control effect
Target sequence (Q92551 whole entry, looked up): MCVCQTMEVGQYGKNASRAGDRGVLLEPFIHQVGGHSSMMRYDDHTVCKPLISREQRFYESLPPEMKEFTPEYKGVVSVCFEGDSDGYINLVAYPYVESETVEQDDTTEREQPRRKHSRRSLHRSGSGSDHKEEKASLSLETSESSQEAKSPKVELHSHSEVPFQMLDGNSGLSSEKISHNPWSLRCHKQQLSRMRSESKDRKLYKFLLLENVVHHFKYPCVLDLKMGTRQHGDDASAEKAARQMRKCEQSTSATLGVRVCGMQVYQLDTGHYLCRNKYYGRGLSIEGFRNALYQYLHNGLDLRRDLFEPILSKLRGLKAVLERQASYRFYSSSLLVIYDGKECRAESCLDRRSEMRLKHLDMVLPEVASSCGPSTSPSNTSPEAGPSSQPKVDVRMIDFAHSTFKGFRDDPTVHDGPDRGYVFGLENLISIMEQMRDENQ
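ADP-Glo luminescence measures ADP made by human IP6K1 during a 2 h RT reaction with ATP/IP6 (mix at 1.3 mM/130 uM); top library doses 57.5 and 19.1 uM final.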
KDM5B inh – KDM5B demethylase inhibition; AID 1347165; Potency, µM (top dose mostly 57.7 µM), most hits filed as inhibitors; KDM5B demethylase, FDH-coupled NADH fluorescence (FDH is formaldehyde dehydrogenase); 220,000 tested, 2.6% active; note: potency is the fitted concentration of half-maximal effect; 0% is about no effect; nearly all actives have a fitted effect of over 70% in size
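Inhibition is measured as reduced NADH fluorescence generation from FDH coupling to formaldehyde release. Truncated KDM5BΔAP at 200 nM final acts on H3K4me3 peptide (12.5 µM in substrate mix) in pH 7.5 HEPES buffer with Tween-20, 30 min, room temperature.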
The depositor's hits bear a star; i = inactive; ? = inconclusive; / = no result given; [ ] = remark or other dose. A selection: hits, their analogues and other compounds. The true share with any hit is near 2.9%. Unless noted, calls come from the whole dose curve; as a rule, active = well fitted curve in the direction sought with a large enough effect; inconclusive = small, poorly fitted or top-dose-only effect, or another doubt; inactive = no such curve, though single readings can be large; an effect the other way counts as inactive or inconclusive.

SMILES	SNCA expr inhib	SNCA viab count	IP6K1 inhibitor	KDM5B inh
COc1ccc2cc(-c3nc(-c4ccccc4C)no3)c(=O)oc2c1	/	/	/	i
O=C(c1nc(-c2ccc(F)cc2)c2ccccn12)N1CCCC1	14.2%[87.6 µM]	-17.0%[87.6 µM]	0.4	i
COc1cc(-c2onc(C)c2C(=O)NCCSC)cc(OC)c1OC	7.9%	7.2%	-1.6	31.6µM*
Cc1cn2nc(C(=O)NC3CCCCC3)cc2c(N2CCCC2)n1	-23.5%	-4.7%	-3.3	28.2µM*
COc1ccc(-c2noc(-c3ccc(N4C[C@H]5CC[C@H]4C5)nc3)n2)cc1	31.8%	-1.9%	4.5	31.6µM*
Cc1ccc(NC(=O)C2CC(=O)N(c3n[nH]c4cccc(F)c34)C2)cc1 (centres undefined)	2.1%	6.2%	-8.1	20µM*
Cc1ccccc1C(=O)NCCn1c(C)cc2ccccc21	/	/	/	i
O=C(c1ccccc1Cl)N1CCCC(c2nn(-c3ccccc3)c(=O)[nH]2)C1 (centres undefined)	-12.8%	-4.2%	6.3	i
O=C(O)c1ccccc1O	-53.5%[25.6 µM]	7.4%[23.9 µM]	-4.5	/
Cc1ccccc1CC(=O)NCc1nnc2ccc(-c3ccccc3)nn12	-7.2%	-11.9%	2.4	31.6µM*
CN(C)c1cccc(-c2n[nH]c3c2CC(=O)N(CC2CC2)C3)c1	16.5%[87.6 µM]	-4.5%[87.6 µM]	-4.4	20µM*
Cc1nn2c(C(F)F)cc(-c3ccccc3)nc2c1Br	/	/	/	i
O=C(Nc1cc(F)cc(F)c1)N1CCCC2(C1)Nc1cccnc1NC2=NC1CCCC1 (centres undefined)	-17.4%	-13.6%	0.0	14.1µM*
CN(C)CCNC(=O)C1(C)CN(Cc2ccccc2)Cc2ccc(Nc3ccccc3)nc21 (centres undefined)	?	-14.3%	4.3	i
N#Cc1ccc(CN2CCCCCCNC(=O)[C@@H]3C[C@@H](C(=O)N4CCc5ccccc5C4)C[C@@H]32)cc1	-17.5%	-23.1%	7.6	25.1µM*
CN(Cc1ccccc1)C(=O)C1(C)CCCc2cnc(N(C)C)nc21 (centres undefined)	-9.5%[87.6 µM]	-3.5%[87.6 µM]	-3.1	31.6µM*
COc1ccc(-c2cc(N3CCCC(NC(=O)c4ccc(OC)c(F)c4)C3)n[nH]2)cc1 (centres undefined)	-2.0%	?	0.6	i
COc1ccc(CC(=O)N2CCCN(c3cc(-c4ccc(Cl)cc4)[nH]n3)CC2)cc1	-25.0%	-16.5%	-4.5	?
COc1ccc(-c2cc(C(=O)NC3CCNCC3)c3c(C)nn(-c4ccccc4)c3n2)cc1	?	?	1.3	79.4µM*
C[S+](=O)([O-])c1cccc(CN2CC(COc3ccccc3)C3(C2)CN(c2ccccc2)C3)c1 (centres undefined)	?	-13.4%	-9.1	35.5µM*
CCN(Cc1noc(CC(C)C)n1)C(=O)c1cnc(-c2ccccn2)[nH]c1=O	-12.3%	-17.3%	9.1	7.94µM*
O=C(NCCc1nc(-c2cccnc2)no1)C1NCCc2[nH]cnc21 (centres undefined)	?	-0.6%	13.8	i
CCc1cccc(NC(=O)c2sc3nc[nH]c(=O)c3c2C)c1	22.2%	0.7%	18.1	i
C[S+](=O)([O-])NC1CCN(C(=O)c2ccc(-c3cccs3)cc2)CC1	4.2%	1.4%[12.5 µM]	22.3	/
Cn1cnc2cc(-c3ccc(F)cc3)cc(C(=O)NCC3CCOCC3)c21	7.5%[87.6 µM]	3.5%[87.6 µM]	-7.5	35.5µM*
SMILES	SNCA expr inhib	SNCA viab count	IP6K1 inhibitor	KDM5B inh
O=C(NCc1nnc2c(-c3nc(C4CC4)no3)cccn12)c1ccc(F)c(Cl)c1	-24.4%	4.8%	19.5	28.2µM*
CCCc1noc(-c2cccn3c(CNC(=O)Cc4ccc(Cl)cc4)nnc23)n1	-14.8%	-12.3%	1.3	25.1µM*
Cc1ccc(C(=O)N2CCN(c3nnc4ccccn34)CC2)cc1	-7.5%	7.2%	17.6	28.2µM*
Cc1cn2nc(C(=O)NCc3cccc(C(F)(F)F)c3)cc2c(N2CCSCC2)n1	2.9%	0.8%	5.6	28.2µM*
CC(C)NC(=O)/C=C/c1ccc(F)cc1	/	/	/	i
CC(Oc1ccccc1Cl)C(=O)N1CCN(CCc2ccccn2)CC1 (centres undefined)	11.6%	5.5%	-5.7	i
Cn1cnc2cc(-c3ccc(N4CCOCC4)cc3)cc(C(=O)NCc3cccnc3)c21	12.5%[87.6 µM]	-8.2%[87.6 µM]	-0.6	?
COCc1ccc2c(c1)c(OC(C)(C)C(=O)NCC[S+](C)(=O)[O-])nn2Cc1ccccc1	49.2%	10.6%	4.6	28.2µM*
CNC(=O)[C@@H]1CN(C(=O)c2cocn2)C[C@H]1COC	0.5%	-3.0%	13.4	i
CCCOCCNC(=O)c1c(C)noc1-c1ccc(OC(F)(F)F)cc1	-20.0%	-1.6%	-5.3	i
OC1(CN2CCCCC2)CCN(c2cccc(C(F)(F)F)n2)C1 (centres undefined)	-3.4%	15.8%	-4.0	28.2µM*
O=C1CO[C@H]2CN(c3ncccn3)C[C@H]2N1Cc1ccccc1	?	-0.9%[87.6 µM]	3.2	35.5µM*
CN1CCN(C)c2cnc(-c3ccc(C(=O)N(C)C)cc3)cc2C1	107.7%[87.6 µM]	-5.9%[87.6 µM]	-7.4	35.5µM*
CN(Cc1ccccc1)C(=O)c1ccc2c(c1)NC(C)(COc1ccccc1)CO2 (centres undefined)	?	?	10.6	39.8µM*
CC(Nc1ccc(C23CC4CC(CC(C4)C2)C3)cc1)C(=O)Nc1cc(C(F)(F)F)ccc1Cl (centres undefined)	/	/	/	i
O=C(NCCN1CCOCC1)c1cc(-c2ccc(F)cc2)c2nncn2n1	-21.3%	11.0%	12.0	/
Cc1csc(/C(C#N)=C\c2ccccc2OC(F)(F)F)n1	/	/	/	i
CN(C)C[C@@H]1CN(c2ncccn2)C[C@H]1NC(=O)c1cc2ccccc2[nH]1	15.9%	3.9%	19.1	28.2µM*
CCOCCCNC(=O)c1nnn2cc(-c3ccccc3)[nH]c(=O)c12	19.5%	-0.9%	-3.9	28.2µM*
COc1ccc2[nH]cc(CN3CCC([C@H]4[C@@H](OC)C(=O)N4C(C)C)CC3)c2c1	12.1%	-6.8%	26.9	i
O=c1cc(CN2CCN(c3ccccc3)CC2)occ1OCc1ccccc1	/	/	/	i
O=C(Nc1cccn2nc(C3CCC3)nc12)c1ccc(F)cc1Cl	54.5%	-4.2%	18.6	i
COc1cccc(NC(=O)c2cc3c(N(C)Cc4ccccc4)nc(C)cn3n2)c1	5.9%	-9.9%	8.3	28.2µM*
CC1=C[C@@H](CNCc2ccccc2)[C@H](C(C)C)C[C@H]1Cc1nc2c(C)cccc2[nH]1	?	35.5µM*	-8.6	i
CCc1noc(-c2cccn3c(CNC(=O)c4ccc(OC)c(F)c4)nnc23)n1	-19.8%	2.3%	26.0	?
SMILES	SNCA expr inhib	SNCA viab count	IP6K1 inhibitor	KDM5B inh
CCOCCCNc1oc(-c2ccc(S(=O)(=O)N3CCc4ccccc4C3)cc2)nc1C#N	/	/	/	i
Cc1cccc(NC(c2cccc(Cl)c2)c2ccc3cccnc3c2O)n1 (centres undefined)	8.91µM*	-4.0%	-0.4	?
O=C(c1ccncc1)N1CCN(C(=O)N2CC3CC(C2)[C@H]2CCCC(=O)N2C3)CC1 (some centres undefined)	-18.2%	7.9%	27.0	i
Fc1ccc(CN2CC[C@H](c3nc4ccccc4s3)C2)cc1F	98.9%[87.6 µM]	-1.5%[87.6 µM]	-12.8	?
COc1ccc(C(CC(=O)N(C)Cc2cnc3ccccn23)c2ccccc2)cc1 (centres undefined)	-10.1%	-8.9%	-2.8	31.6µM*
CC(C)c1ccc(NC(=O)/C=C/c2ccccc2F)cc1	/	/	/	i

Screening results as filed in PubChem BioAssay.
